# Assay results from ChEMBL document CHEMBL3988442, “University of Dundee, Small-Polar-MMV Screening Library” (2021).
# The whole screen tested about 69,000 compounds, of which about 1,000 (1.4%) showed an effect of 50% or more. Shown is part of a subset that was picked to be rich in strong results.
# System: Leishmania donovani
# Experiment: Leishmania intramacrophage assay
# Assay type: functional, organism-based
# Parameters: scale not given: in the data most compounds retested in dose-response had high values
compound,measurement,setting,value
OC(CNCCc1nnc2ccccn12)c1ccc2c(c1)OCO2 (stereo not given),Percent Effect,"30.3 µM, […]",14.08%
CCn1c(CN2CCCC2)nnc1C1CCN(Cc2ccc(C)o2)CC1,Percent Effect,"30 µM, 30.03 µM",43.06%
CC[C@@]1(O)CCN(C(=O)CCSCc2ccc(F)cc2)C[C@H]1O,Percent Effect,"30.3 µM, […]",-8.433%
CCc1cnc(CN(C)C2CCN(CC3CCC3)C2)o1 (stereo not given),Percent Effect,"30.3 µM, […]",50.08%
CCc1cnc(CN(C)C2CCN(CC3CCOCC3)C2)o1 (stereo not given),Percent Effect,"30.3 µM, […]",46.35%
CCc1cnc(CN(C)C2CCN(CC3CCN(C(C)=O)CC3)C2)o1 (stereo not given),Percent Effect,"30.3 µM, […]",21.9%
CC1(C)CN(Cc2csc(CS(C)(=O)=O)n2)Cc2ccccc21,Percent Effect,"30.3 µM, […]",-3.043%
Cc1cccc(N2CCN(CCNC(=O)c3ccnn3C)CC2)c1,Percent Effect,"30 µM, 30.03 µM",32.04%
Fc1ccc(C(CNc2ccncn2)N2CCCCC2)cc1 (stereo not given),Percent Effect,"30.3 µM, […]",33.33%
Fc1ccc(C(CNc2ccncn2)N2CCCC2)cc1 (stereo not given),Percent Effect,"30.3 µM, […]",64.07%
Fc1ccccc1C(CNc1ccncn1)N1CCCC1 (stereo not given),Percent Effect,"30.3 µM, […]",13.69%
O=C(CCN1CCCCO1)NCc1cn2c(n1)SCC2,Percent Effect,"30.3 µM, […]",-7.597%
CC(CNC(=O)c1cnc[nH]1)Oc1ccc(Cl)cc1 (stereo not given),Percent Effect,"30.3 µM, […]",-8.982%
CS(=O)(=O)Cc1nc(CNc2ccc(F)c(F)c2)cs1,Percent Effect,"30.3 µM, […]",-2.721%
Cc1cc(C)n(CCCn2cncc2-c2ccc3c(c2)CC(C)N3C)n1.Cl (stereo not given),Percent Effect,"30.3 µM, […]",2.187%
Cc1noc(Cl)c1CC(=O)NCCOc1ccc(F)cc1F,Percent Effect,"30.3 µM, […]",8.93%
Cc1nonc1OCCNC(=O)COc1ccc(F)cc1F,Percent Effect,"30.3 µM, […]",56.45%
Cc1nonc1OCCNC(=O)COc1ccc(Cl)cc1Cl,Percent Effect,"30.3 µM, […]",19.12%
O=C(c1ccc(COc2ccc(Cl)cc2)o1)N1N=CCC1(O)C(F)(F)F (stereo not given),Percent Effect,"30.3 µM, […]",-74.85%
CCSCCC(C)N(C)C(=O)c1ccc(C)o1 (stereo not given),Percent Effect,"30.3 µM, […]",26.69%
Cn1ccnc1CN1CCc2c(COCC3CC3)nn(C)c2C1,Percent Effect,"30.3 µM, […]",17.02%
Cc1cc(CN2CC[C@@H]3[C@@H](CCC(=O)N3CCc3c[nH]cn3)C2)oc1C,Percent Effect,"30.3 µM, […]",21.24%
O=C(c1nnn(-c2ccccc2Cl)c1-c1ccccn1)N1CCSCC1,Percent Effect,"30.3 µM, […]",1.038%
CCC(=O)NCC(=O)NC(C)c1sc(-c2ccccc2F)nc1C (stereo not given),Percent Effect,"30.3 µM, […]",52.49%
COCC(=O)NC(C)c1sc(-c2ccccc2F)nc1C (stereo not given),Percent Effect,"30.3 µM, […]",18.86%
CC(=O)NCCC(=O)NC(C)c1sc(-c2ccccc2F)nc1C (stereo not given),Percent Effect,"30.3 µM, […]",-1.241%
CC(CNC(=O)Nc1cn[nH]c1)N1CCCC1 (stereo not given),Percent Effect,30 µM,4.879%
CC(=O)N(C)c1nc(CN2CCN(Cc3nccn3C)CC2)cs1,Percent Effect,"30.3 µM, […]",5.012%
O=S(=O)(c1c(Cl)nc2sccn12)N1CCCC2(CCNC2)C1 (stereo not given),Percent Effect,"30.3 µM, […]",49.51%
O=S(=O)(c1c(Cl)nc2sccn12)N1CCC2(CCNCC2)C1,Percent Effect,"30.3 µM, […]",51.47%
CN1CCCC2(CCN(S(=O)(=O)c3c(Cl)nc4sccn34)C2)C1=O (stereo not given),Percent Effect,"30.3 µM, […]",41%
CSCCc1n[nH]c2c1CN(S(=O)(=O)c1c(C)nn(C)c1C)CC2,Percent Effect,"30.3 µM, […]",-0.401%
CCCSc1ccccc1NC(=O)N1CCN(C(=O)c2ccc[nH]2)CC1,Percent Effect,"30.3 µM, […]",22.55%
c1coc(-c2nc3c(c(NCc4n[nH]c5c4CCC5)n2)CCNCC3)c1,Percent Effect,"30.3 µM, […]",1.11%
c1ccc(-c2nc3c(c(NCc4n[nH]c5c4CCC5)n2)CCNC3)cc1,Percent Effect,"30.3 µM, […]",100.2%
c1ccc(-c2nc3c(c(NCc4nnc5n4CCC5)n2)CCNC3)cc1,Percent Effect,"30.3 µM, […]",11%
Cc1ncsc1CN1CC(C)(C2CC2)CC1=O (stereo not given),Percent Effect,"30.3 µM, […]",-1.864%
CC(=O)N1CCC(C)(c2cc(C(=O)NCC(C)(C)C)nc(C)n2)CC1,Percent Effect,"30.3 µM, […]",-26.7%
Cc1n[nH]c2ncc(CNC3CCN(Cc4ccccn4)CC3)cc12.Cl,Percent Effect,"30.3 µM, […]",23.69%
Cc1[nH]c2ccc(CNC3CCN(Cc4ccccn4)CC3)cc2c1C,Percent Effect,"30.3 µM, […]",65.08%
Cc1cc(NC2CCN(Cc3ccccn3)CC2)n2nc(C)c(C)c2n1,Percent Effect,"30.3 µM, […]",27.06%
Cc1cc2[nH]c(=O)c(=O)[nH]c2cc1S(=O)(=O)NC1CCC(C)CC1 (stereo not given),Percent Effect,"30.3 µM, […]",6.826%
Cc1cc2[nH]c(=O)c(=O)[nH]c2cc1S(=O)(=O)NC1CCCCC1,Percent Effect,"30.3 µM, […]",4.835%
Cc1cc2nc(O)c(O)nc2cc1S(=O)(=O)NC1CC1,Percent Effect,"30.3 µM, […]",53.32%
O=C1CCCN1c1cccc(CNCc2nc(-c3ccco3)no2)c1,Percent Effect,"30.3 µM, […]",-19.6%
Cc1ccc2nc(CN(C)Cc3[nH]nc4c3CCC4)[nH]c2c1C,Percent Effect,"30.3 µM, […]",40.9%
CN(Cc1cc2n(n1)CCNC2)Cc1n[nH]c2c1CCCCC2,Percent Effect,"30.3 µM, […]",33.41%
Cc1ccc2nc(CN(C)Cc3n[nH]c4c3CCCCC4)[nH]c2c1C,Percent Effect,"30.3 µM, […]",99.15%
COc1nc2cc(C)ccc2cc1CN(C)Cc1n[nH]c2c1CCCC2,Percent Effect,"30.3 µM, […]",19.2%
Cc1ccc2[nH]c(CN(C)Cc3ccccc3C(=O)O)nc2c1,Percent Effect,"30.3 µM, […]",25.21%
Cc1ccc2[nH]c(CN(C)Cc3n[nH]c4c3CCC4)nc2c1,Percent Effect,"30.3 µM, […]",65.71%
CC(C)C(C(=O)N1CCN(c2ccncc2)CC1)n1cncn1 (stereo not given),Percent Effect,"30 µM, 30.03 µM",24.05%
CCOc1ccc(Cl)c(C(=O)N2CCCN(CC(N)=O)CC2)n1,Percent Effect,30 µM,-7.749%
N#Cc1cc2c(=O)n(CC(O)c3cccc(O)c3)ccc2[nH]c1=O (stereo not given),Percent Effect,"30.3 µM, […]",52.32%
N#Cc1cc2c(=O)n(CC(O)C(F)(F)F)ccc2[nH]c1=O (stereo not given),Percent Effect,"30.3 µM, […]",28.06%
N#Cc1cc2c(=O)n(CC(O)Cc3ccccc3)ccc2[nH]c1=O (stereo not given),Percent Effect,"30.3 µM, […]",33.38%
Cc1cnc(N2CCC3(CC(=O)N(Cc4csc(C)n4)C3)C2)nc1.O=C(O)C(F)(F)F (stereo not given),Percent Effect,"30.3 µM, […]",-11.16%
Cc1ccc(CN2CCC3(CC2)CCN(Cc2ccco2)CC3)cc1.O=C(O)C(F)(F)F.O=C(O)C(F)(F)F,Percent Effect,"30.3 µM, […]",86.21%
O=C(O)C(F)(F)F.c1cnc(N2CCOC3(CCN(CC4CCOC4)CC3)C2)nc1 (stereo not given),Percent Effect,"30.3 µM, […]",38.06%
Cc1ccc(CN2CCC3(CC2)CCN(Cc2ccoc2)CC3)cc1.O=C(O)C(F)(F)F.O=C(O)C(F)(F)F,Percent Effect,"30.3 µM, […]",75.99%
Cc1ccc(CN2CCOC3(CCN(CC4CCOC4)CC3)C2)cc1.O=C(O)C(F)(F)F.O=C(O)C(F)(F)F (stereo not given),Percent Effect,"30.3 µM, […]",54.23%
COCCC(=O)N1CCC2(CCN(Cc3cccc(F)c3)CC2)C1.O=C(O)C(F)(F)F,Percent Effect,"30.3 µM, […]",10.96%
CC(=O)N1CCC12CCN(Cc1ccco1)CC2.O=C(O)C(F)(F)F,Percent Effect,"30.3 µM, […]",4.08%
COCCC(=O)N1CCC2(CCN(Cc3ccc(C)cc3)CC2)C1.O=C(O)C(F)(F)F,Percent Effect,"30.3 µM, […]",52.88%
CN1CCNC(=O)C12CCN(Cc1ccco1)CC2.O=C(O)C(F)(F)F.O=C(O)C(F)(F)F,Percent Effect,"30.3 µM, […]",23.48%
COCC(=O)N1CCC2(CCN(Cc3ccc(C)cc3)CC2)CC1.O=C(O)C(F)(F)F,Percent Effect,"30.3 µM, […]",16.03%
CN1CCOCC12CCN(Cc1ccoc1)CC2.O=C(O)C(F)(F)F.O=C(O)C(F)(F)F,Percent Effect,"30.3 µM, […]",10.68%
COCCC(=O)N1CC2(CCN(Cc3cccc(Cl)c3)CC2)C1.O=C(O)C(F)(F)F,Percent Effect,"30 µM, 30.03 µM",20.28%
Cc1cc(C(=O)N2C[C@@H]3OCCN(CCN4CCCC4)[C@@H]3C2)c(C)o1.O=C(O)C(F)(F)F,Percent Effect,"30.3 µM, […]",6.684%
Cc1cc(C(=O)Nc2ccc3c(ccn3CCN3CCOCC3)c2)on1,Percent Effect,"30.3 µM, […]",-2.631%
CC(C)SCC(=O)N1CCc2c(nc(N(C)C)nc2N(C)C)C1,Percent Effect,"30 µM, 30.03 µM",7.439%
CC(C)C(C)(C#N)NC(=O)Cn1cc(C(N)=O)c(-c2ccccc2)n1 (stereo not given),Percent Effect,"30.3 µM, […]",-11.84%
CCOCC(=O)NCCn1ccc(-c2ccccn2)n1,Percent Effect,"30.3 µM, […]",14.51%
CCOc1ccc(Cl)cc1C(C(=O)O)N1CCOCC1 (stereo not given),Percent Effect,"30.3 µM, […]",26.6%
CC(Cn1cncc1-c1cnn(C2CCCCC2)c1)N1CCCCC1.Cl (stereo not given),Percent Effect,"30.3 µM, […]",20.46%
CC(O)CN1CCN(C(=O)CN(C)c2ccc(C#N)cn2)CC1 (stereo not given),Percent Effect,"30.3 µM, […]",-1.14%
CS(=O)(=O)N1CCOCC2(CN(Cc3ccco3)CCO2)C1.O=C(O)C(F)(F)F (stereo not given),Percent Effect,"30 µM, 30.03 µM",-12.04%
Cc1ccc(CN2CCC3(CCN(Cc4ccncc4)CC3)CC2)cc1,Percent Effect,"30.3 µM, […]",75.36%
Cn1ccnc1CN1CCC2(CC1)CCN(Cc1ccoc1)C2.O=C(O)C(F)(F)F.O=C(O)C(F)(F)F,Percent Effect,"30.3 µM, […]",10.21%
O=C(O)C(F)(F)F.O=C(O)C(F)(F)F.c1cncc(-c2ccc3c(c2)CCC32CCN(Cc3ccco3)CC2)c1,Percent Effect,"30.3 µM, […]",59.2%
O=C(O)C(F)(F)F.O=C(O)C(F)(F)F.O=C(O)C(F)(F)F.c1coc(CN2CCOC3(COCCN(Cc4ccncc4)C3)C2)c1 (stereo not given),Percent Effect,"30.3 µM, […]",52.19%
COCCC(=O)N1CC2(CCN(Cc3ccncc3)CC2)C1,Percent Effect,"30.3 µM, […]",34.97%
O=C(O)C(F)(F)F.O=C(O)C(F)(F)F.c1cncc(-c2ccc3c(c2)CCC32CCN(Cc3nccs3)CC2)c1,Percent Effect,"30.3 µM, […]",20.15%
Cc1ccc(CN2CCCC3(CCN(Cc4ccoc4)CC3)C2)cc1.O=C(O)C(F)(F)F.O=C(O)C(F)(F)F,Percent Effect,"30.3 µM, […]",70.84%
Cc1ccc(CN2CCN(Cc3ccncc3)CC2=O)cc1,Percent Effect,"30.3 µM, […]",-11.56%
Cc1ccc(CN2CCOC3(COCCN(Cc4ccncc4)C3)C2)o1.O=C(O)C(F)(F)F.O=C(O)C(F)(F)F.O=C(O)C(F)(F)F (stereo not given),Percent Effect,"30.3 µM, […]",5.942%
CN(C)CC(=O)N1CCC2(CCc3cc(-c4cccnc4)ccc32)CC1.O=C(O)C(F)(F)F.O=C(O)C(F)(F)F,Percent Effect,"30.3 µM, […]",37.66%
COCCN1CC[C@@H]2O[C@@H](COCC(=O)N3CCCC3)CC[C@@H]21.O=C(O)C(F)(F)F,Percent Effect,"30 µM, 30.03 µM",27.81%
CO[C@H]1CO[C@@]2(CCCN(C(=O)N(C)C)C2)C1,Percent Effect,"30.3 µM, […]",25.22%
O=C(NCCCn1nc2ccccn2c1=O)NCCC1CCC1,Percent Effect,"30.3 µM, […]",27.05%
CCNc1cc2c(nn1)CCN(C(=O)c1ccc3cc[nH]c3c1)C2,Percent Effect,"30 µM, 30.03 µM",18.46%
CC(C)(CO)Nc1ccc(-c2nc(-c3ccccc3F)no2)cn1,Percent Effect,"30.3 µM, […]",-6.29%
CSCC[C@@H](CO)Nc1ccc(-c2nc(-c3ccccc3F)no2)cn1,Percent Effect,"30.3 µM, […]",-35.38%
COc1cccc(-c2noc(-c3ccc(NCCCN)nc3)n2)c1OC,Percent Effect,"30.3 µM, […]",10.02%
CN(C)CCNc1ccc(-c2nc(-c3ccccc3F)no2)cn1,Percent Effect,"30.3 µM, […]",51.45%
CN(C)CCN(C)c1ccc(-c2nc(COc3ccccc3)no2)cn1,Percent Effect,"30.3 µM, […]",42.47%
CNCCNc1ccc(-c2nc(-c3cccc(OC)c3OC)no2)cn1,Percent Effect,"30.3 µM, […]",11.62%
COc1cccc(-c2noc(-c3ccc(NCCCO)nc3)n2)c1OC,Percent Effect,"30.3 µM, […]",59.5%
CN(C)CCNc1ccc(-c2nc(COc3ccccc3)no2)cn1,Percent Effect,"30.3 µM, […]",58.19%
OC[C@@H]1CCCN1c1ccc(-c2nc(COc3ccccc3)no2)cn1,Percent Effect,"30.3 µM, […]",-6.4%
